Source: PubChem BioAssay
Rows were chosen to be rich in hits. Some 3.8% of all compounds tested hit in one or more screens of this group.
ATXN viability: reduces viability in counter-screen for ATXN expression inhibitors; AID 651635; S2 cells (HEK-293 line with an ATXN2-luciferase reporter) viability, CellTiter-Fluor protease fluorescence, 24 h; Potency, µM (top dose mostly 56.7 µM), most hits filed as cytotoxic; 0.49% of 400,000 active; also: nearly all actives have a fitted effect of over 40% in size
A549 viability: counter-screen for Nrf2 inhibitors: cytotoxicity in A549 cells. A549 ARE-Fluc cells, CellTiter-Fluor viability, 18-24 h. Potency, µM (titrated, usually from 46 µM), inactives show top-dose activity change, negative = cytotoxicity, actives largely listed as inhibitors. 0.16% of 390,000 active. AID 504648; also: % is scaled to controls: 0 for no effect and ±100 for the full control effect
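A549 ARE_Fluc cells in 5% FBS OPTI-MEM were exposed to compounds in concentration-response for 18-24 h at 37 deg C. Viability was read by CellTiter-Fluor fluorescence (Ex 405/Em 525) after 30 min, before the luciferase read.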
TGFb inhibitor: blocks TGF-b signaling. HepG2 CAGA-GFP TGF-b/SMAD3 reporter, GFP fluorescence, 18 h; TGF-beta stimulated, 500 pg/mL final. Potency, µM (doses to about 46.1 µM), inactives show at the top dose activity, negative = inhibition, hits mostly inhibitors. 1.2% of 410,000 active. AID 588855; also: % is scaled to controls: 0 for no effect and ±100 for the full control effect; nearly all actives have a fitted effect of over 65% in size
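Read-out: total well GFP (ex488/em500-530) summed from mean per-cell fluorescence. Cells: HEPG2 CAGA-GFP, 1% FBS DMEM, 18 h at 37 degrees C with 500 pg/mL final TGF-beta. Unstimulated wells served as the full-inhibition control; stimulated DMSO wells = 0%.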
HepG2 tox-1: HepG2 cytotoxicity, counter-screen for TGF-b inhibitors; HepG2 CAGA-GFP viability, ATP luminescence, 18 h; Potency, µM (series often up to 46.1 µM), for inactives: at the top dose activity change, negative = cytotoxicity, actives largely listed as cytotoxic; 0.76% of 410,000 active; AID 588856
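HepG2 CAGA-GFP cells (1000/well, DMEM with 1% FBS) received compound, then TGF-beta at 500 pg/mL final, and were incubated 18 hours at 37 degrees C. Viability was read by CellTiter-Glo luminescence. Media-only wells were set as complete cell-killing and DMSO as no toxicity.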
ATXN2 expr inh: ATXN2 expression inhibition; HEK-293 ATXN2-luciferase reporter, luminescence, 24 h; Potency, µM (highest dose often 57 µM), for inactives: at the highest dose activity change, negative = inhibition, usual class: inhibitors; 0.72% of 360,000 active; AID 1745845; also: % is scaled to controls: 0 for no effect and ±100 for the full control effect; nearly all actives have a fitted effect of over 55% in size
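ATXN2-luciferase reporter cells (luciferase flanked by upstream and downstream ATXN2 gene portions) were treated 24 h at 37 °C with compounds at up to 57 uM. SteadyGlo luminescence gave expression; GF-AFC fluorescence gave viability.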
Nrf2 block: blocks Nrf2 signaling; A549 ARE-Fluc reporter, luciferase luminescence, 18-24 h; Potency, µM (top dose mostly 46 µM), for the others: at the highest dose activity change, negative = inhibition, actives largely listed as inhibitors; 2.1% of 360,000 active; AID 504444; also: % is scaled to controls: 0 for no effect and ±100 for the full control effect; nearly all actives have a fitted effect of over 60% in size
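Concentration-response testing used A549 ARE_Fluc cells at 5000 cells/well. Following an 18-24 h compound incubation, viability was read by fluorescence (Ex 405/Em 525) and luciferase output by luminescence.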
TGFb CAGA inh: confirmation of TGF-b signaling inhibitors in HepG2 reporter cells | shares compounds with TGFb inhibitor | HepG2 CAGA-GFP TGF-b reporter, GFP fluorescence, 18 h; cells stimulated with TGF-beta, 500 pg/mL | Potency, µM (titrated, usually from 46.1 µM), inactives show at the top dose activity, negative = inhibition, hits mostly inhibitors | 63% of 1,600 active | AID 720534; also: % is scaled to controls: 0 for no effect and ±100 for the full control effect; nearly all actives have a fitted effect of over 65% in size
HepG2 tox-2: toxic to HepG2 cells in TGF-b counterscreen; HepG2 CAGA-GFP viability, ATP luminescence, 18 h; cells stimulated with TGF-beta, 500 pg/mL; Potency, µM (top dose mostly 46.1 µM), without a hit: at the highest dose activity, negative = cytotoxicity, most hits filed as inhibitors; 27% of 1,600 active; shares compounds with TGFb inhibitor; also: % is scaled to controls: 0 for no effect and ±100 for the full control effect; nearly all actives have a fitted effect of over 70% in size
CCL64 TGFb inh: TGF-b inhibition, CCL64 orthogonal assay; shares compounds with TGFb inhibitor; Potency, µM (series often up to 46.1 µM), without a hit: at the top dose activity, negative = inhibition, actives largely listed as inhibitors; 41% of 1,600 active; CCL64 CAGA-GFP reporter, TGF-b stimulated, GFP fluorescence, 18 h; also: nearly all actives have a fitted effect of over 65% in size
TGFb COP inh: TGF-b inhibition validated with COP promoter. shares compounds with TGFb inhibitor. HepG2 COP-GFP TGF-b reporter, GFP fluorescence, 18 h; cells stimulated by added recombinant TGF-beta. Potency, µM (top dose mostly 46.1 µM), for inactives: at the highest dose activity, negative = inhibition, hits mostly inhibitors. 3% of 1,600 active; also: nearly all actives have a fitted effect of over 70% in size
* hit, by the source's call. Calls follow the shape of the dose curve; as a rule, active = well fitted curve in the direction sought with a large enough effect; inconclusive = small, poorly fitted or top-dose-only effect, or another doubt; inactive = no such curve, though single readings can be large; an effect the other way counts as inactive or inconclusive. Potency is read from the fitted curve at half-maximal effect.

`CC(=O)n1cc(CO)c2ccccc21` gave ATXN viability inactive, A549 viability 3.2%, TGFb inhibitor -3.8%, HepG2 tox-1 2.7%, ATXN2 expr inh -6.9% and Nrf2 block 5.8%.
Screening COc1ccc(C(=O)/C(C#N)=N/Nc2cccc([N+](=O)[O-])c2)cc1 returned ATXN viability 11.2µM*, A549 viability inconclusive, TGFb inhibitor 10µM*, HepG2 tox-1 -19.1%, Nrf2 block 23.1µM*, TGFb CAGA inh 5.17µM*, HepG2 tox-2 inconclusive, CCL64 TGFb inh 8.2µM* and TGFb COP inh 46.0%.
Screening COc1ccccc1N(CC(=O)Nc1ccc2c(c1)OCO2)S(=O)(=O)c1ccc(C)cc1 returned ATXN viability inactive, A549 viability 1.9%, TGFb inhibitor inconclusive, HepG2 tox-1 -17.6%, ATXN2 expr inh 13.5% and Nrf2 block 8.8%.
`CCN(CC)c1ccc2cc(-c3nc4ccccc4[nH]3)c(=O)oc2c1` gave A549 viability inconclusive, TGFb inhibitor 147.0%, HepG2 tox-1 -2.0%, ATXN2 expr inh -74.8% and Nrf2 block -10.7%.
Screening Cc1cc(SCC(=O)NC2CCCC2)nc2ccccc12 returned ATXN viability inactive, A549 viability 1.4%, TGFb inhibitor -0.2%, HepG2 tox-1 1.9%, ATXN2 expr inh -6.7% and Nrf2 block -1.8%.
COc1ccc(OC)c(S(=O)(=O)Nc2cc(Cl)cc(Cl)c2)c1 was read as ATXN viability inactive, A549 viability 0.9%, TGFb inhibitor 7.94µM*, HepG2 tox-1 0.3%, ATXN2 expr inh -1.8%, Nrf2 block 16.1%, TGFb CAGA inh 20.6µM*, HepG2 tox-2 -7.7%, CCL64 TGFb inh -27.1% and TGFb COP inh -14.7%.
Screening CC(=O)N(Cc1ccc2c(c1)OCO2)Cc1cc2ccc(C)cc2nc1-c1cccc(C)c1 returned ATXN viability inactive.
Screening CCOc1c(Cl)cc(/C=N/NC(N)=S)cc1OC returned ATXN viability inactive, A549 viability 5.3%, TGFb inhibitor 14.1µM*, HepG2 tox-1 5.8%, Nrf2 block 20.6µM*, TGFb CAGA inh inconclusive, HepG2 tox-2 5.7%, CCL64 TGFb inh inconclusive and TGFb COP inh -28.4%.
Screening COc1ccc(NC(=O)c2c(Nc3ccccc3)sc(C(=O)c3ccc(F)cc3)c2N)cc1 returned ATXN viability inactive, A549 viability -16.8%, TGFb inhibitor 3.16µM*, HepG2 tox-1 -58.0%, ATXN2 expr inh inconclusive, Nrf2 block inconclusive, TGFb CAGA inh -21.7%, HepG2 tox-2 -26.6%, CCL64 TGFb inh inconclusive and TGFb COP inh -0.8%.
Screening O=C(C1CCN(S(=O)(=O)c2ccccc2)CC1)N1CCc2ccccc21 returned ATXN viability inactive, A549 viability 4.3%, TGFb inhibitor 7.9%, HepG2 tox-1 5.2%, ATXN2 expr inh 3.0% and Nrf2 block -6.6%.
For Cc1cccc(CS(=O)(=O)c2ncc(Cl)c(C(=O)NCc3ccc4c(c3)OCO4)n2)c1 the results were ATXN viability inconclusive, A549 viability -1.0%, TGFb inhibitor 7.94µM*, HepG2 tox-1 14.1µM*, Nrf2 block -11.9%, TGFb CAGA inh 5.8µM*, HepG2 tox-2 13µM*, CCL64 TGFb inh 2.91µM* and TGFb COP inh inconclusive.
Screening O=C(NCc1ccccc1)c1cc(C2CCCN(S(=O)(=O)c3ccccc3)C2)on1 (stereo not given) returned ATXN viability inactive, TGFb inhibitor 9.3%, HepG2 tox-1 -3.7% and ATXN2 expr inh 3.7%.
`Cc1ccc(NC(=O)c2ccc([N+](=O)[O-])s2)cc1S(=O)(=O)N1CCOCC1` gave ATXN viability inactive, A549 viability inconclusive, TGFb inhibitor 7.08µM*, HepG2 tox-1 -158.0%, ATXN2 expr inh inconclusive, Nrf2 block inconclusive, TGFb CAGA inh 6.51µM*, HepG2 tox-2 inconclusive, CCL64 TGFb inh inconclusive and TGFb COP inh 25.8%.
For CCS(=O)(=O)c1ncc(Cl)c(C(=O)Nc2ccc(S(=O)(=O)N3CCC(C)CC3)cc2)n1 the results were ATXN viability 14.1µM*, A549 viability inconclusive, TGFb inhibitor 4.47µM*, HepG2 tox-1 1.78µM*, ATXN2 expr inh -23.5%, Nrf2 block inconclusive, TGFb CAGA inh 4.61µM*, HepG2 tox-2 4.61µM*, CCL64 TGFb inh 2.06µM* and TGFb COP inh 9.2µM*.
Screening COCC(C)n1c(SC(C)C(=O)NC2CCCCC2C)nc2ccccc2c1=O (stereo not given) returned ATXN viability inconclusive, A549 viability -11.3%, TGFb inhibitor -2.3%, HepG2 tox-1 13.9%, ATXN2 expr inh -2.5% and Nrf2 block -11.3%.
